Inhibition data for 16 molecules are collected here from PubChem BioAssay.

In general, inhibition refers to the drop in the measured response relative to a control, in per cent.

Unmarked numbers belong to inactive results. The list shows a part of the results. Calls of active or inactive are those of the source.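 How the source made its calls, unless noted: active means inhibition above a cutoff equal to the mean inhibition of all tested compounds plus 3 SD (cut at about 30% in these data); inactive means the rest.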

Bcl-2-like protein 1 (Homo sapiens), sequence (Q07817 whole entry, looked up): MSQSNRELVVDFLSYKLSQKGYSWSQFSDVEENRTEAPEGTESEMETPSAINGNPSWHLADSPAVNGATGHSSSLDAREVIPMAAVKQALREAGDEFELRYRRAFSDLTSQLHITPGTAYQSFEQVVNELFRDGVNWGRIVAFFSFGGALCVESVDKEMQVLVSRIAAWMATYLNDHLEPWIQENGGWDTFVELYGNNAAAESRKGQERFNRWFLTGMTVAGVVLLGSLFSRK
Protein phosphatase methylesterase 1 (Homo sapiens), sequence (Q9Y570 whole entry, looked up): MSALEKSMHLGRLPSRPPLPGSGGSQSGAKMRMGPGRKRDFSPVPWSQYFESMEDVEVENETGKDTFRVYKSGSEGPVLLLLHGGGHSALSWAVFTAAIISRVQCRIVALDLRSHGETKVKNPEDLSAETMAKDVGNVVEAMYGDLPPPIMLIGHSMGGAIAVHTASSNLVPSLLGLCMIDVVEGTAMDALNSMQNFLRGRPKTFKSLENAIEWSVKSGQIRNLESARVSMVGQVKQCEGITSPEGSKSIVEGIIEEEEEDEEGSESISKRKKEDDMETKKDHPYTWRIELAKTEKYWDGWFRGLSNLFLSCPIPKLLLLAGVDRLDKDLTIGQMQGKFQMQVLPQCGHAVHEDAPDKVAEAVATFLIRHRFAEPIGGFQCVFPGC

The first experiment addresses Bcl-2-like protein 1 (Homo sapiens) (UniProt Q07817). The experiment is described as follows: Bcl-xL inhibitors blocking Bim BH3 binding, confirmation, counter-screen for MCL1 inhibitor project, biochemical, fluorescence polarization (AID 2166). The note with it: GST-Bcl-xL / FITC-Bim BH3 peptide FP binding; at 10.9 µM; hits give high values.
`Cc1ccc(/C=C(\C#N)C(=O)Nc2cccc3ncccc23)o1`: the inhibition is 23.1%.

Regarding `O=C(C1=C(O)C(=O)N(c2ncccn2)C1c1cccs1)c1ccco1` (configuration not stated), the inhibition was 59.5% (active).

In the case of `COc1ccc(-c2onc3ccc(C(C)=O)cc23)cc1`, the inhibition was 172% (active).

For the molecule `COCCOC(=O)c1sc(=S)n(CCOC)c1N`, the inhibition was 85.4% (active).

Turning to `O=[N+]([O-])c1cc(Cl)cc(/C=N/NC(=S)Nc2cc(S(=O)(=O)N3CCOCC3)ccc2Cl)c1O`, the inhibition is 24.4%.

For `O=C1c2ccccc2C(=O)c2c1cccc2N1CCN(CCO)CC1`, the inhibition was 43.9% (active).

Take `COc1ccc(-c2nc(CS(=O)CC(=O)NCc3ccccn3)c(C)o2)cc1` (configuration not stated): the inhibition was 96.8% (active).

Take `c1ccc(CSc2nnc(-c3ccco3)c(-c3ccco3)n2)cc1`: the inhibition was 13.9%.

On to `Cc1ccc(C2Nc3cccc4cccc(c34)N2)cc1`, for which the inhibition is 13.9%.

Consider `COCCNC(=O)Nc1ccc2nc(-c3ccco3)c(-c3ccco3)nc2c1`, for which the inhibition was 104% (active).

Regarding `CCCn1c(C2CCCN2c2nc(-c3ccc(C)cc3)cs2)nc2cc(Cl)c(N3CCCCC3)cc21` (configuration not stated), the inhibition was 4.86%.

Another experiment deals with Induced myeloid leukemia cell differentiation protein Mcl-1 (Homo sapiens) (UniProt Q07820). The experiment is described as follows: inhibitors of MCL1 binding to BIM-BH3, confirmation, biochemical, fluorescence polarization, triplicate (AID 2168;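 active means inhibition above the average of all tested compounds plus 3 SD, cut at about 40% in these data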;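 further: 0% = DMSO wells and 100% = unlabeled Bim-BH3 control peptide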). The note with it: GST-MCL1 / FITC-Bim-BH3 fluorescence polarization; at 10.9 µM; hits give high values. A general note: In fluorescence polarisation assays a small probe gives low polarisation when free and higher when bound to something large.
Induced myeloid leukemia cell differentiation protein Mcl-1 (Homo sapiens), sequence (Q07820 whole entry, looked up): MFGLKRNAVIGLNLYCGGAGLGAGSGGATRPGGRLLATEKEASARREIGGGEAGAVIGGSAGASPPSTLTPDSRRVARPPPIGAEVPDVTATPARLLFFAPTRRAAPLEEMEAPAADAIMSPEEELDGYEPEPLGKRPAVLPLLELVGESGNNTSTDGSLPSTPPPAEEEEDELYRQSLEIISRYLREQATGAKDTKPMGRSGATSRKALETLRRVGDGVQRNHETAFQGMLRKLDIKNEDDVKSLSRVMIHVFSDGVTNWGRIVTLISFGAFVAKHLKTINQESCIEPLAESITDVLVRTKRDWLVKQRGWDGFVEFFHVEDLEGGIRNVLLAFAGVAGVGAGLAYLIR
`Cc1ccc(/C=C(\C#N)C(=O)Nc2cccc3ncccc23)o1`: the inhibition is 43.1% (active).

Turning to `O=C(C1=C(O)C(=O)N(c2ncccn2)C1c1cccs1)c1ccco1` (configuration not stated), the inhibition is 88.2% (active).

Regarding `COCCOC(=O)c1sc(=S)n(CCOC)c1N`, the inhibition was 131% (active).

For `O=[N+]([O-])c1cc(Cl)cc(/C=N/NC(=S)Nc2cc(S(=O)(=O)N3CCOCC3)ccc2Cl)c1O`, the inhibition is 42.4% (active).

As for `O=C1c2ccccc2C(=O)c2c1cccc2N1CCN(CCO)CC1`, the inhibition is 58.3% (active).

For `COc1ccc(-c2nc(CS(=O)CC(=O)NCc3ccccn3)c(C)o2)cc1` (configuration not stated), the inhibition is 125% (active).

For `c1ccc(CSc2nnc(-c3ccco3)c(-c3ccco3)n2)cc1`, the inhibition was 59.9% (active).

In the case of `Cc1ccc(C2Nc3cccc4cccc(c34)N2)cc1`, the inhibition is 13.8%.

In the case of `COCCNC(=O)Nc1ccc2nc(-c3ccco3)c(-c3ccco3)nc2c1`, the inhibition is 136% (active).

Consider `CCCn1c(C2CCCN2c2nc(-c3ccc(C)cc3)cs2)nc2cc(Cl)c(N3CCCCC3)cc21` (configuration not stated), for which the inhibition is 15.1%.

The next experiment has as its target Protein phosphatase methylesterase 1 (Homo sapiens) (UniProt Q9Y570). The experiment is described as follows: PME-1 inhibitor activity retest, confirmation, biochemical, fluorescence polarization, FP-Rh probe, triplicate (AID 2171;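 active means inhibition above the hit cutoff set in the earlier primary screen, cut at about 27% in these data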;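 further: 0% = enzyme with DMSO and 100% = wells lacking PME-1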). To be noted: recombinant PME-1, FP-Rh probe fluorescence polarization; at 5.9 µM; hits give high values.
For `Cc1ccc(NS(=O)(=O)c2ccc(N/N=C/c3ccccc3OCC(=O)O)c([N+](=O)[O-])c2)c(C)c1`, the inhibition was 74.8% (active).

As for `COc1ccc(NS(=O)(=O)c2cc(NC(=O)CC(=O)c3ccc([N+](=O)[O-])cc3)ccc2C)cc1`, the inhibition is -1.55%.

Take `COCCOC(=O)c1sc(=S)n(CCOC)c1N`: the inhibition was 21.3%.

As for `Oc1ccc(C2Nc3cccc4cccc(c34)N2)cc1`, the inhibition was 12.9%.

`O=C(NNc1c2ccccc2nc2ccccc12)c1cc2ccccc2cc1O`: the inhibition is -6.46%.

As to `Cc1cccc(-c2nc(Nc3ccc(O)cc3)c3ccccc3n2)c1`, the inhibition is -0.9%.
